A number with no mark means an inactive call.
Test system: Vero E6 infected with SARS-CoV-2
Experiment: inhibition of SARS-CoV-2 cytopathic effect; higher = more antiviral protection, active = above 15
Settings: 48 h

SMILES | inhibition of SARS-CoV-2 cytopathic effect (1 nM) | inhibition of SARS-CoV-2 cytopathic effect (8.33 nM) | inhibition of SARS-CoV-2 cytopathic effect (100 nM) | inhibition of SARS-CoV-2 cytopathic effect (833.33 nM) | inhibition of SARS-CoV-2 cytopathic effect (10000 nM)
CC1CC(OC(=O)C(O)c2ccccc2)CC(C)(C)N1C (stereo not given) [eucatropine] | 0.81% | 3.45% | 1.74% | 0.69% | 0%
C[C@]12CC[C@@H]3c4ccc(O)cc4C[C@@H](CCCCCCCCC[S+]([O-])CCCC(F)(F)C(F)(F)F)[C@H]3[C@@H]1CC[C@@H]2O (stereo not given in full) [fulvestrant] | -1.55% | -1.22% | 0.63% | -0.23% | -0.95%
NCCCC[C@@H]1NC(=O)[C@@H](Cc2c[nH]c3ccccc23)NC(=O)[C@H](c2ccccc2)NC(=O)[C@@H]2C[C@@H](OC(=O)NCCN)CN2C(=O)[C@H](Cc2ccccc2)NC(=O)[C@H](Cc2ccc(OCc3ccccc3)cc2)NC1=O [pasireotide] | -6.41% | -8.12% | -5.04% | -4.91% | -5.41%
CCOC(=O)N[C@@H]1CC[C@@H]2[C@@H](C1)C[C@H]1C(=O)O[C@H](C)[C@H]1[C@H]2/C=C/c1ccc(-c2cccc(F)c2)cn1 [vorapaxar] | -1.52% | -0.15% | -0.3% | -0.44% | 0.22%
O=C(O)CNC(=O)c1c(O)c2ccccc2n(Cc2ccccc2)c1=O | -0.58% | -1.09% | 0.41% | -0.62% | -1.13%
CCOC(=O)c1ncn2c1[C@@H]1CCCN1C(=O)c1cc(OC)ccc1-2 | -0.88% | 0.22% | 0.35% | -0.77% | 0.55%
COc1ccc(S(=O)(=O)Nc2c(C)cc(C)cc2C)cc1 | 0.3% | -0.36% | 2.29% | 2.21% | 0.94%
Fc1ccc(Cl)cc1-c1nc(Nc2ccncc2)c2nccnc2n1 | -0.85% | 0.45% | -1.96% | -3.87% | -7.46%
O=C1CCC2CCC(=O)N12 [rolziracetam] | 0.67% | 1.21% | 1.49% | -1.36% | -2.89%
Cc1cc(O)c(C(=O)N[C@@H](C(=O)N[C@@H]2C(=O)N3C(C(=O)O)=C(CSc4nnnn4C)CS[C@H]23)c2ccc(O)cc2)cn1 [cefpiramide] | -0.65% | -0.72% | 0.85% | 2.35% | 3.6%
CC(=O)OCC1=C(C(=O)O)N2C(=O)[C@@H](NC(=O)CS/C(=N/C(C)C)NC(C)C)[C@H]2SC1 [cefathiamidine] | -0.52% | -0.04% | 1.14% | 0.34% | 0.26%
CN(CC(=O)O)C(=N)N [creatine] | -2.18% | 1.25% | -2.37% | -1.57% | -4.4%
CCCN(CCc1cccs1)[C@H]1CCc2c(O)cccc2C1 [rotigotine] | 0.32% | -0.89% | 1.13% | -1.26% | -6.53%
CCc1cccc(CC)c1NC(=O)N1Cc2[nH]nc(NC(=O)c3ccc(N4CCN(C)CC4)cc3)c2C1 | -4.07% | 1.98% | 1.34% | 1.38% | -0.02%
Cc1nn(C)c2nc(NNC(=O)Nc3cc(Cl)nc(Cl)c3)cc(C(C)C)c12 | -4.74% | -3.45% | -2.8% | -1.22% | 1.05%
Cc1cc(C)cc(OCC2CNC(=O)O2)c1 (stereo not given) [metaxalone] | -1.78% | -2.7% | -1.26% | 1.04% | -0.42%
CC(C)C[C@@H]1NC(=O)[C@@H](C(C)C)NC(=O)[C@@H]2CCCN2C(=O)[C@@H](CC(=O)O)NC(=O)[C@@H](Cc2c[nH]c3ccccc23)NC1=O | -2.63% | 1.4% | -0.29% | -0.26% | -0.15%
CC(=O)OCC1=C(C(=O)O)N2C(=O)[C@@H](N)[C@H]2SC1 [7-aminocephalosporanic-acid] | -5.97% | -2.34% | -5.2% | -0.34% | 3.59%
COCCOc1ccc(N2CCN(CCn3ncc4c3nc(N)n3nc(-c5ccco5)nc43)CC2)cc1 [preladenant] | 1.43% | 0.62% | 3.21% | 0.67% | 2.45%

SMILES | inhibition of SARS-CoV-2 cytopathic effect (1 nM) | inhibition of SARS-CoV-2 cytopathic effect (8.33 nM) | inhibition of SARS-CoV-2 cytopathic effect (100 nM) | inhibition of SARS-CoV-2 cytopathic effect (833.33 nM) | inhibition of SARS-CoV-2 cytopathic effect (10000 nM)
O=C(C[S+]([O-])Cc1ccco1)NC/C=C\COc1cc(CN2CCCCC2)ccn1 (stereo not given) [lafutidine] | -0.4% | 5.21% | 1.21% | 5.01% | 3.05%
COc1ccc(/C=C/CCCCOc2ccc(C(=O)c3cccc(C(=O)O)c3)cc2CCC(=O)O)cc1 | 2.26% | 1.45% | 0.3% | -3.65% | -3.88%
Cc1ccc2c(N3CCN(CCc4cccc(N5CCNC5=O)c4)CC3)cccc2n1 | -2.94% | -3.04% | -3.97% | 1.55% | 1.48%
CNC(=N)NC(=O)Nc1c(C)cccc1C [lidamidine] | 0.93% | 2.74% | 3.39% | 3.62% | -2.49%
CC1(C)N=C(N)N=C(N)N1OCCCOc1cc(Cl)c(Cl)cc1Cl | -1.05% | 0.38% | 0.21% | 0.74% | -2.49%
C[C@@H](O)[C@H]1C(=O)N2C(C(=O)O)=C(S[C@@H]3CN[C@H](C(=O)N(C)C)C3)[C@H](C)[C@H]12 [meropenem] | 0.11% | 1.38% | 0.18% | 6.2% | -0.92%
CCCCCCCCCCCCCCCCCCCCCCO [docosanol] | -8.94% | -7.8% | -10.4% | -7.91% | -4.03%
NC1(c2ccc(-c3nc4ccn5c(=O)[nH]nc5c4cc3-c3ccccc3)cc2)CCC1 | -1.08% | 0.48% | 2.84% | 1.79% | 24.5% (active)
CC(=O)N[C@H](Cc1ccc2ccccc2c1)C(=O)N[C@H](Cc1ccc(Cl)cc1)C(=O)N[C@H](Cc1cccnc1)C(=O)N[C@@H](CO)C(=O)N[C@@H](Cc1ccc(O)cc1)C(=O)N[C@H](CCCNC(N)=O)C(=O)N[C@@H](CC(C)C)C(=O)N[C@@H](CCCNC(=N)N)C(=O)N1CCC[C@H]1C(=O)N[C@H](C)C(N)=O [cetrorelix] | -4.73% | -2.29% | 5.4% | 5.13% | 8.43%
CCC(CC)Nc1cc(C)nc(Oc2c(C)cc(C)cc2C)c1C | -0.56% | 0.65% | -1.28% | 0.01% | -1.59%
N[C@@H](CCNCc1ccc(Cl)cc1)C(=O)N1CCCCC1 | 0.82% | -0.55% | -2.08% | -1.49% | -1.28%
C=C1/C(=C\C=C2/CCC[C@]3(C)[C@@H]([C@H](C)/C=C/[C@@H](O)C4CC4)CC[C@@H]23)C[C@@H](O)C[C@@H]1O [calcipotriol] | -0.16% | 1.94% | -0.66% | 0.91% | 3.83%
Cc1cccc(-c2nn3c(c2-c2ccnc4ccc(C(N)=O)cc24)CCC3)n1 | 0.85% | -0.43% | -0.97% | -0.85% | -1.59%
CC1(C)CC(O)CC(C)(C)N1[O] [tempol] | 9.35% | 1.45% | -0.66% | 1.43% | 1.53%
O=C1C(O)=C([C@H]2CC[C@H](c3ccc(Cl)cc3)CC2)C(=O)c2ccccc21 [atovaquone] | 0.09% | -1.67% | -3.09% | -1.77% | -9.21%
CCCOC(=O)c1ccccc1 [propyl-benzoate] | 2.41% | 0.41% | -0.99% | 0.39% | 2.1%
Clc1ccc(C(Cn2ccnc2)OCc2csc3c(Cl)cccc23)c(Cl)c1 (stereo not given) [sertaconazole] | 0.24% | 1.06% | -0.32% | 1.68% | -2.97%
CCSc1ccc2c(c1)N(CCCN1CCN(C)CC1)c1ccccc1S2 [thiethylperazine] | -3.78% | -1.48% | -1.97% | -4.23% | 22.5% (active)
